Beta cell apopt – inhibitors of cytokine-induced beta cell apoptosis, primary screen, luminescence | INS-1E cytokine-induced death, ATP luminescence, 48 h; percent of positive-control rescue, neutral wells zero | protection from apoptosis, % (concentration not given with the values) | actives 0.8% (n = 300,000) | AID 435005, 2010;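 active means Every replicate reaches about 75%, or at least half do and their mean reaches it too, limit read from the data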;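 further: higher means more ATP so stronger rescue from cytokine killing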
Gli-Sufu block – Gli-Sufu pathway antagonists, primary screen, luciferase luminescence, Sufu-KO-LIGHT cells, uHTS; Sufu-KO-LIGHT fibroblasts, Gli luciferase reporter luminescence; inhibition, % at 5 µM; actives 0.74% (n = 340,000); AID 588413, 2011;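 active means inhibition above about 55%, limit read from the data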
Mdm2-MdmX inh – inhibitors of human Mdm2-MdmX association, primary screen, cell-based, luminescence, split luciferase, SaOS-2, uHTS. Protein Mdm4 (Homo sapiens) + E3 ubiquitin-protein ligase Mdm2 (Homo sapiens), …. SaOS-2 split-luciferase Mdm2/MdmX complementation. inhibition, % at 8 µM. actives 3% (n = 330,000). AID 485346, 2010;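 active means inhibition of at least 50% at 8 µM in the primary screen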
Target sequence (O15151 whole entry, looked up): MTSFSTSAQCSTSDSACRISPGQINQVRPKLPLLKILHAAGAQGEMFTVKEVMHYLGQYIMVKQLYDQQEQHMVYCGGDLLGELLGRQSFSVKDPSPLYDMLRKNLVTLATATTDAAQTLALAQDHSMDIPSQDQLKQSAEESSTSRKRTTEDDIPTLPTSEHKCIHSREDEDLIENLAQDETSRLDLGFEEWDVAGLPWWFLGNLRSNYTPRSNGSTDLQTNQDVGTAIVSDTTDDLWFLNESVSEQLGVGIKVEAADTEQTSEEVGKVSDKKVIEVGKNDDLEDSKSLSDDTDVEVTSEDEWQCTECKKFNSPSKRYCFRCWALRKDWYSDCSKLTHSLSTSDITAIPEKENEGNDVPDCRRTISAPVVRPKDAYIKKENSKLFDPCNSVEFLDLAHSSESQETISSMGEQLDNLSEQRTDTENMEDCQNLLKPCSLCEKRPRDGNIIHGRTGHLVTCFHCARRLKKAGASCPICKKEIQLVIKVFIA
Target sequence (Q00987 whole entry, looked up): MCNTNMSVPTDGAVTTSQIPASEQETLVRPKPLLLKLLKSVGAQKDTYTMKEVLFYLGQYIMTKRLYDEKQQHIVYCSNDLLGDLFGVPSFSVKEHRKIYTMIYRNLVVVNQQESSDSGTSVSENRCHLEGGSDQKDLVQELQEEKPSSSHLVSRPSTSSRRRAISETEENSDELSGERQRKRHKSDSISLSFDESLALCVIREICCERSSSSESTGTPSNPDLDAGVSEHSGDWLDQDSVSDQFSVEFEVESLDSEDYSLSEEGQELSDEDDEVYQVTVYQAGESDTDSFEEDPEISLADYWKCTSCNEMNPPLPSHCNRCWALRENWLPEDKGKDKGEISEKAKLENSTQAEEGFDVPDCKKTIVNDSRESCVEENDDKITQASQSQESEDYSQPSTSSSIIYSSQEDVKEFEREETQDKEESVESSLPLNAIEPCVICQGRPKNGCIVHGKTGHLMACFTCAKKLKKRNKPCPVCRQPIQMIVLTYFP
MPTP inh – mitochondrial permeability transition pore inhibitors, primary screen, biochemical, isolated mouse mitochondria, absorbance. inhibition, % at 10 µM. Ca2+ swelling absorbance, 30 min. actives 1.4% (n = 360,000). AID 602449, 2012;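 active means inhibition of 50% or more, scaled per plate between neutral and stimulator controls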
NR3A LBD binder – binders of NR3A ligand-binding domain, primary screen, biophysical, differential scanning fluorimetry, uHTS | actives 2.5% (n = 340,000) | Tm shift relative to glycine control, % at 25 µM | NR3A LBD differential scanning fluorimetry, Tm shift; 0% = protein alone, 100% = glycine-bound protein | Glutamate receptor ionotropic, NMDA 3A (GRIN3A) ligand-binding domain;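 active means melting temperature shift of at least 10% of the positive control shift, at one fixed dose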
CSC inhib – cancer stem cell viability inhibitors, primary screen, luminescence. inhibition, % at 7.5 µM. cancer stem cell-like cells viability. actives 1.1% (n = 300,000). AID 2717, 2010; in the data active means inhibition above about 75%; tested in HMLE shEcad cells
Mdm2 MdmX conf – Mdm2-MdmX complex disruptors, retested hits, confirmation, luminescence, single concentration | AID 489028, 2010 | inhibition, % at 8 µM | shares compounds with Mdm2-MdmX inh | actives 55% (n = 10,000) | Mdm2-MdmX binding, luminescent assay; in the data active means inhibition above about 40%
Full FLuc ctr – full-length luciferase signal inhibition, confirmation, counter-screen for Mdm2/MdmX interaction inhibitor project, cell-based, single concentration, SaOS-2; shares compounds with Mdm2-MdmX inh; SaOS-2 full-length luciferase counterscreen, luminescence; inhibition, % at 8 µM; actives 77% (n = 6,200); AID 504607, 2011;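 active means mean inhibition at 8 µM reaching about 37%, which flags the compound as non-specific, limit read from the data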;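 further: p53-null SaOS-2 cells with luciferase driven by a doxycycline-inducible promoter; compound on cells about two nights before reading with doxycycline added after day one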
Gli-Sufu confirm – Gli-SUFU pathway antagonists, confirmation, single concentration, luciferase luminescence, Sufu-KO-LIGHT cells. inhibition, % at 5 µM. Gli luciferase reporter. shares compounds with Gli-Sufu block. actives 40% (n = 2,500). AID 602428, 2012;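 active means mean inhibition at 5 µM reaching about 45%, limit read from the data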
SufuKO cytotox – cytotoxicity in Sufu-KO-LIGHT cells, confirmation, cytotoxicity control for Gli-SUFU antagonist project, cell-based, ATP luminescence, single concentration; shares compounds with Gli-Sufu block; actives 32% (n = 2,500); cytotoxicity, % at 5 µM; AID 651994, 2013;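 active means mean cytotoxicity at 5 µM above about 25%, limit read from the data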;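 further: cells exposed to compound overnight for roughly 16 to 18 hours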
Wnt3a cs – Wnt3a reporter signal inhibition, confirmation, counter-screen for Gli-SUFU antagonist project, Wnt-LIGHT cells, luminescence, single concentration; inhibition, % at 6.25 µM; actives 20% (n = 2,500); shares compounds with Gli-Sufu block; Wnt3a-driven luciferase reporter;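 active means mean inhibition above about 25%, limit read from the data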
MPTP counter – fluorescence retest of MPTP screen hits in isolated mitochondria, single concentration; shares compounds with MPTP inh; membrane potential, Rhodamine 123 fluorescence; inhibition, % at 10 µM; actives 78% (n = 5,000); AID 624504, 2012; in the data active means inhibition above about 22%
MPTP abs DR – mitochondrial permeability transition pore inhibitors, dose response, biochemical, absorbance, uHTS hits. IC50, µM. shares compounds with MPTP inh. actives 58% (n = 780). isolated mitochondria swelling; in the data active means IC50 below about 20 µM
MPTP counter DR – fluorescent counter-screen in isolated mitochondria, dose response, counter-screen for MPTP inhibitor project, biochemical, fluorescence, uHTS hits | shares compounds with MPTP inh | isolated mitochondria counterscreen, fluorescence read-out | IC50, µM | actives 49% (n = 780); in the data active means IC50 below about 80 µM
A number is an active result; . = inactive; / = no result shown; + = active, no number. Rows were chosen to be rich in hits. Some 6.6% of all compounds tested hit in one or more screens of this group.

SMILES | Beta cell apopt | Gli-Sufu block | Mdm2-MdmX inh | MPTP inh | NR3A LBD binder | CSC inhib | Mdm2 MdmX conf | others
Cc1cc(C)n(-c2ccc(NN=C(C#N)C#N)cc2)n1 | . | . | 62 | 84 | . | . | 58 | Full FLuc ctr=57;MPTP counter=90
CCN1C[C@]2(CO)CC[C@H](OC)[C@@]34C5C[C@H]6[C@H](OC)C5[C@](O)(C[C@H]6OC)[C@@H](C(OC)C23)[C@@H]14 (stereo partly drawn) | . | . | . | . | . | . | /
Cc1c(N=Cc2c(O)n(Cc3ccc(F)cc3)c(=O)[nH]c2=O)c(=O)n(-c2ccccc2)n1C | . | 63 | . | . | . | / | / | Gli-Sufu confirm=.;SufuKO cytotox=.;Wnt3a cs=.
COC(=O)C1=C(c2ccc(C(C)=O)cc2)C[C@@H]2CC[C@H]1N2C(=O)NC1CC1 | . | . | . | . | . | . | /
Cc1cc(O)c2c(c1)C(=O)C13C(=C2O)C(=O)[C@H]2[C@@H](O)[C@@H]1[C@H]1[C@H](O)[C@@H]3C(=O)C3=C(O)c4c(O)cc(C)cc4C(=O)C312 (stereo partly drawn) | 106 | . | 86 | 87 | . | . | 61 | Full FLuc ctr=.;MPTP counter=.
NC(=O)c1cc([N+](=O)[O-])cc([N+](=O)[O-])c1 | / | . | / | . | . | / | /
N#CC(C#N)=NNc1ccc(-n2ccc(C(F)(F)F)n2)cc1 | 102 | 76 | 94 | 78 | . | . | 73 | Full FLuc ctr=.;MPTP counter=82
Cc1c(N=Cc2c(O)n(CCc3ccccc3)c(=O)[nH]c2=O)c(=O)n(-c2ccccc2)n1C | . | . | . | . | . | . | /
O=C(Oc1ccc([N+](=O)[O-])cc1)N1CCC(N2CCCCC2)CC1 | . | . | . | . | . | . | /
CC/C(=N\NC(=O)Nc1ccccc1)c1c(O)n(Cc2ccccc2)c(=O)[nH]c1=O | . | . | . | . | . | . | /
COc1cccc(C2CCN(CC(=O)Nc3cc(Cl)ccc3OC)CC2O)c1 (stereo not drawn) | . | . | . | . | . | . | /
O=C(O)COc1ccc(Cl)cc1Cl | . | . | . | . | . | . | /
CCC(C)NC(=O)CCC(=O)OC1O[C@H]2OC3(C)CC[C@H]4[C@H](C)CCC(C1C)C24OO3 (stereo partly drawn) | . | 79 | / | . | . | . | / | Gli-Sufu confirm=84;SufuKO cytotox=.;Wnt3a cs=25
N#CC1=C(N)Oc2c(c(=O)sc3ccccc23)C1c1cccnc1 (stereo not drawn) | . | . | 52 | . | . | . | 60 | Full FLuc ctr=56
Oc1cc(Cl)ccc1Oc1ccc(Cl)cc1Cl | . | . | 66 | 92 | . | . | . | MPTP counter=99
CCCCCSc1cc(OC)c(CCNC)cc1OC | . | . | 53 | 86 | . | . | . | MPTP counter=.;MPTP abs DR=5.3;MPTP counter DR=.
CC(=O)OC1N=C(c2ccc(Cl)cc2)c2cc(Br)ccc2NC1=O (stereo not drawn) | . | . | . | . | . | . | /
COCCn1c(-c2ccccc2)cc(C(=O)O)c1C | . | . | . | . | . | . | /
CC(C(=O)c1c[nH]c2ccccc12)N1CCc2ccccc2C1 (stereo not drawn) | . | . | . | . | . | . | /
CCN1CCC(O)(c2ccccc2)C(C(=O)c2ccccc2)C1 (stereo not drawn) | . | . | . | . | . | . | /
c1cc(CCN2CCCC2)ccn1 | . | . | . | . | . | . | /
COc1cc2c(cc1OC)[C@@H]1C(=O)c3ccc4c(c3O[C@@H]1CO2)C[C@H](C(C)C)O4 | 133 | 83 | 58 | 96 | . | . | . | Full FLuc ctr=64;Gli-Sufu confirm=85;SufuKO cytotox=42;Wnt3a cs=53;MPTP counter=83
CC(C)(C)c1cc([N+](=O)[O-])cc(C(C)(C)C)c1O | 100 | . | 88 | / | . | . | . | Gli-Sufu confirm=77;SufuKO cytotox=42;Wnt3a cs=72
CCC1(C)OC(c2ccccc2)=C/C(=C/C=C2C(=O)NC(=O)NC2=O)O1 (stereo not drawn) | / | . | / | . | . | / | /
C[C@]12CCC3C(C1CCC2=O)[C@H](O)C[C@H]1C[C@@H](O)CC[C@]31C (stereo partly drawn) | . | . | . | . | . | . | /
CCN1/C(=C\C=C\C2=[N+](CC)c3ccccc3C2(C)C)C(C)(C)c2ccccc21 | 119 | 94 | 97 | + | . | 93 | 96 | Full FLuc ctr=.;MPTP counter=84
Cc1cc(-c2ccccc2)cc(-c2ccccc2)[n+]1CCc1ccccc1 | 133 | 92 | 61 | . | . | . | . | Gli-Sufu confirm=92;SufuKO cytotox=48;Wnt3a cs=73
CC(=O)NCC1=C(c2cccc3ccccc23)C[C@@H]2CC[C@H]1N2Cc1ccco1 | / | / | / | . | / | / | /
OC(c1ccccc1)(c1ccc(Cl)cc1)C1CN2CCC1CC2 (stereo not drawn) | . | 58 | . | . | . | . | / | Gli-Sufu confirm=.;SufuKO cytotox=.;Wnt3a cs=.
CCC(C)C(NC(=O)CCCNC(=O)CCC(=O)OC1O[C@H]2OC3(C)CC[C@H]4[C@H](C)CCC(C1C)C24OO3)C(=O)O (stereo partly drawn) | . | / | . | . | / | . | /

Bioassay records: PubChem BioAssay, several laboratories
